Bioassay records from PubChem BioAssay.
Most compounds without a hit are left out; they make up all but 4.7% or so of the library.
TRHR agonist: activates the human TRH receptor; P34981; TRHR cells, calcium flux fluo-8, FDSS agonist mode; activation, % at 2 µM; 0.18% of 360,000 active; note: 0% is about no effect
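Steps: seed TRHR cells overnight; add fluo-8 no-wash Ca dye, RT 30 min–1.5 h; record 10 s baseline; pin-transfer compounds; monitor fluorescence 1 cycle/s for the agonist window. Calcium increases flag candidate agonists.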
D1 PAM: human D1 dopamine receptor positive modulation. AID 504651. 0.036% of 360,000 active. potentiation, % at 10 µM. HEK293 TREx D1 cells, calcium flux, dopamine EC20 potentiation; in the data active = potentiation above about 30%; note: 0% is about no effect
Target sequence (P21728 whole entry, looked up): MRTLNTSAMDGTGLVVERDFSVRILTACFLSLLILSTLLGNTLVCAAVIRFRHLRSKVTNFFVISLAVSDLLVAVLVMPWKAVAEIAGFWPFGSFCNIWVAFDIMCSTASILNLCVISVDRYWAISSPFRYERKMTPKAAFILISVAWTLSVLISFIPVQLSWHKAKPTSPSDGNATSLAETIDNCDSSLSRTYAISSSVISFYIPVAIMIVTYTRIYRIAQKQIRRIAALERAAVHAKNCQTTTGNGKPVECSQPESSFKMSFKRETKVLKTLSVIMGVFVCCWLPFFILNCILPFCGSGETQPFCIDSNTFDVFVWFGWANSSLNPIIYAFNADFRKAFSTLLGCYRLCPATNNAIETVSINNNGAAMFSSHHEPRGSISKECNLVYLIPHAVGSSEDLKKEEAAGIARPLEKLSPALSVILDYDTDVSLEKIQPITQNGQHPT
TRHR enhancer: allosteric enhancers of human TRH receptor; AID 493056; enhancement, % at 2 µM; TRHR cells, fluo-8 calcium fluorescence, EC20 TRH enhancement; 0.66% of 360,000 active; in the data active = enhancement above about 30%; note: 0% is about no effect
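Enhancer read-out: after compound pinning and an initial kinetic agonist-mode read, an EC20 of TRH (10 nM final) was injected and fluo-8 calcium signal (Ex 480/Em 530) followed at 1 s/cycle for 100 cycles in TRHR-expressing cells.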
D1 ag: agonists of human D1 dopamine receptor; 1% of 360,000 active; HEK293 T-REx D1 cells, calcium flux, agonist mode; activation, % at 2 µM; P21728; note: 0% is about no effect
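Inducible HEK293 T-REx D1 cells, force-coupled to calcium signalling, were plated at 4000 cells/well with tetracycline and held overnight at 30 C. After no-wash calcium dye loading, compound-evoked calcium rise over 180 s flagged agonists.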
D1 antag: blocks dopamine activation of the human D1 receptor. activity change, negative = inhibition, % at 10 µM. HEK293 TREx D1 cells, calcium flux, dopamine EC80; stronger effect = lower value. AID 504652. P21728. 3.2% of 360,000 active; in the data active = activity change below about -30%; note: % is set by controls: 0 for no effect and ±100 for the full control effect
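After overnight tetracycline induction at 30 C, force-coupled D1 HEK293 cells took up a no-wash calcium dye at room temperature. Compounds were added and monitored 180 s, and the response to EC80 dopamine was then recorded.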
* hit, by the source's call; . = not tested or not shown. Cut-off read from the data, not from the text of the source, unless noted: active = activation above about 30%; inactive = the rest.

SMILES | TRHR agonist | D1 PAM | TRHR enhancer | D1 ag | D1 antag
CN(C)S(=O)(=O)c1cc(NC(=O)CN2CCOCC2)ccc1Cl | 0 | -2 | 3 | 3 | 10
O=C(NCCCN1CCN(c2ccccc2F)CC1)C1CCCN(S(=O)(=O)c2cnc[nH]2)C1 (stereo unspecified) | 0 | -9 | 11 | 4 | -53*
O=C(COC(=O)C1CCN(c2ccc(C(F)(F)F)cn2)CC1)Nc1ccc(Cl)cn1 | 2 | -18 | 9 | 9 | -59*
CCCCn1cc(S(=O)(=O)c2ccc(C)cc2)c(=O)c2cc(F)c(N3CCCCC3)cc21 | -1 | 1 | 18 | 71* | 12
Cc1ccc(-c2csc(Nc3ccc(C(=O)O)cc3)[n+]2Cc2ccccc2)cc1 | 0 | 4 | 33* | 5 | -16
Cc1cc2cc(CNC(=O)C3CCCC3)ccc2n1C | 0 | -13 | -9 | 2 | -30*
O=C(NC(=S)Nc1ccc(N2CCCC2)cc1)c1ccccc1[N+](=O)[O-] | 0 | -2 | 11 | 0 | -72*
CCCCCOC(=O)Cn1c(=O)oc2ccccc21 | 0 | 2 | -4 | 0 | -17
CC(C)/C=C/CN1CCN(CCCc2ccccc2)C(CCO)C1 (stereo unspecified) | 0 | -2 | 34* | 3 | 1
O=C(Nc1ccc2c(c1)CCCN2C(=O)c1ccco1)c1cc([N+](=O)[O-])ccc1Cl | 0 | -20 | -4 | 1 | -42*
Cc1ccccc1Nc1nc(N)nc(-c2oc3ccccc3c2C)n1 | -1 | -8 | 35* | 0 | -11
COc1cc(C(=O)OCCNC(=O)c2ccncc2)cc(OC)c1OC | 0 | -5 | 9 | 1 | -39*
O=C(Nc1ccc(N2CCN(C(=O)c3ccccc3)CC2)c(Cl)c1)c1ccco1 | -1 | -5 | -6 | 4 | -33*
NC(=O)NC(CC(=O)NNC(=O)c1ccccn1)c1ccccc1Cl (stereo unspecified) | 0 | 3 | 3 | 1 | -7
Cc1ccccc1OCC(=O)NNC(=O)CCc1ccccc1 | 0 | 1 | 32* | 1 | 6
COc1cc(C(=O)NC(=S)Nc2ccc3c(c2)OCO3)cc(OC)c1OC | 0 | -5 | 3 | 0 | -35*
CN(C)/C=c1\sc2c(C#N)cc(C(=O)c3ccc(Br)cc3)n2c1=O | 2 | -6 | -5 | -1 | -51*
COc1cc(O)c(C(CCN2CCCCC2)c2ccc(N(C)C)cc2)c(OC)c1 (stereo unspecified) | 1 | 0 | 2 | 10 | -34*
COc1cc(O)oc1C=Nc1ccc(C(=O)O)cc1 | 0 | 1 | 0 | 0 | -79*
CCOc1ccc(NC(=O)N2CC=C(c3c[nH]c4ccccc34)CC2)cc1 | 0 | -3 | 4 | 6 | -35*
CCCNC(=O)COC(=O)c1cccnc1Nc1ccccc1F | 0 | -4 | 6 | 0 | -32*
COc1ccc(-c2c(C)nn3c(N4CCN(c5cc(Cl)ccc5C)CC4)cc(C)nc23)cc1OC | 0 | 5 | 2 | 1 | 7
COc1cc(NC(=O)c2ccno2)cc(C(=O)Nc2cccc(C(F)(F)F)c2)c1 | 0 | -2 | 4 | 20 | -21
CCOC(=O)C1CCN(C(=O)CN(C)S(=O)(=O)c2ccc3c(c2)c(=O)n(C)c(=O)n3C)CC1 | 0 | 0 | -4 | 9 | -5
O=C(COc1ccc(F)cc1)Nc1ccc(OCc2cc(=O)n3ccsc3n2)cc1 | -2 | -2 | 6 | -1 | -2
SMILES | TRHR agonist | D1 PAM | TRHR enhancer | D1 ag | D1 antag
CC(=O)c1c(C)[nH]c(C(=O)OCc2nnc(-c3ccccc3)o2)c1C | 0 | -4 | 0 | 7 | -32*
O=C(C1CCN(c2nc3ccccc3[nH]2)CC1)N1CCN(c2cccc(Cl)c2)CC1 | -1 | -4 | 4 | 15 | -16
O=C(NCCc1ccc(C(F)(F)F)cc1)C1CCC(=O)N(CCCc2ccccc2)C1 (stereo unspecified) | 0 | 1 | 9 | 6 | -18
O=C(COC(=O)Cc1ccccc1F)Nc1ccc(SC(F)F)cc1 | 0 | -7 | -6 | 8 | -35*
CCOC(=O)C1=C(CC)OC(N)=C(C#N)C1c1ccc(OC)c(C)c1OC (stereo unspecified) | 7 | -2 | -3 | 26 | -8
CCOC(=O)C1=C(COC(=O)c2ncc(Cl)c(Cl)c2Cl)NC(=O)NC1C (stereo unspecified) | 0 | -4 | -5 | -2 | -49*
COc1ccccc1CNC(=O)CN1C(=O)CCc2cc(S(=O)(=O)N3CCCCC3)ccc21 | -1 | 1 | -7 | -1 | -56*
CCc1nnc(SCC(=O)Nc2ccc(N3CCOCC3)cc2)o1 | 0 | 1 | 26 | 0 | -4
CCCN(CC(=O)Nc1ccccc1OC)C(=O)c1ccc2c(c1)NC(=O)C(C)S2 (stereo unspecified) | 0 | . | -3 | 2 | 0
CNC(=S)N1N=C(c2ccc(C)cc2)CC1c1ccc(N(C)C)cc1 (stereo unspecified) | 0 | 1 | 0 | 36* | -10
Cc1cccc(OCC(=O)N(Cc2ccccc2)c2c(N)n(Cc3ccccc3)c(=O)[nH]c2=O)c1 | 0 | . | -2 | 8 | 4
O=C(CCN1C(=O)CSc2ccccc21)Nc1ccc(OC(F)(F)F)cc1 | 0 | -3 | 33* | 2 | .
CCn1cc(C(=O)NCc2ccccc2Cl)c(=O)c2cc(S(=O)(=O)N3CCCCCC3)ccc21 | 0 | -2 | -3 | 4 | -62*
Cc1ccc(C(=O)NCc2ccc(Cl)cc2)cc1S(=O)(=O)N1CCCCC1 | 0 | -2 | -7 | 5 | -26
COc1cc(O)c(C(CCN2CCN(c3ccccc3)CC2)c2ccc3c(c2)OCO3)c(OC)c1 (stereo unspecified) | -1 | -13 | 4 | 1 | -76*
COc1cccc(NC(=S)N(CCCN2CCOCC2)C(C)c2cc3cccc(OC)c3o2)c1 (stereo unspecified) | 0 | -12 | -6 | 14 | -68*
O=C(c1cc(-c2ccc(Br)cc2)n[nH]1)N1CCN(C(=O)c2ccccc2Br)CC1 | 0 | -3 | -2 | 3 | 15
Cc1cccc(N(C)C(=O)CCS(=O)(=O)c2ccc3c(c2)oc(=O)n3C)c1 | 1 | -3 | 7 | 2 | -5
Cc1ccc2c(C)c(C(=O)N3CCC(c4nc5ccccc5s4)CC3)oc2c1C | 1 | 1 | 0 | 5 | 11
O=C(O)/C=C\C(=O)Nc1ccc(Oc2ccc(Br)cc2)cc1 | 1 | -4 | 0 | -1 | -31*
Cn1c(=O)c(=O)n(C)c2cc(NC(=O)c3cccc(F)c3)c(Cl)cc21 | -1 | -1 | 0 | 0 | 6
